# Measurements taken from PubChem BioAssay AID686978 (National Center for Advancing Translational Sciences (NCATS), 2013).
# Among all 420,000 compounds or so, about 64,000 (15%) were called active. Inconclusive results (about 27%) are left out. Calls come from the whole dose curve; as a rule, active = well fitted inhibition curve with a large enough effect; inconclusive = small, poorly fitted or top-dose-only effect; inactive = flat fitted curve, though single readings scatter. Only a sample is shown. A call without a number means that no potency is given here.
# Experiment: qHTS for Inhibitors of human tyrosyl-DNA phosphodiesterase 1 (TDP1): qHTS in cells in absence of CPT; note: nearly all actives have a fitted effect of over 55% in size
# Settings: DT40 Tdp1-/- hTDP1 cells, no CPT, ATP luminescence, 48 h; activity change, negative = growth inhibition: at 46.2 µM (top of the series)
# In short: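 Readout: luminescence from CellTiter-Glo after 30 min in the dark at RT. Cells: DT40 Tdp1-/- with stable hTDP1, 400/well. Exposure: compounds alone, ≥48 hr, 37 °C.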
# Potency is the fitted concentration of half-maximal effect.
row,Structure (SMILES),Potency
1,COC(=O)c1sc(NC(=O)c2ccc(OC)cc2OC)nc1C,inactive
2,Cc1ccc2nc(NC(=O)C3CCN(S(=O)(=O)c4ccc5c(c4)oc(=O)n5C)CC3)sc2c1,14.6 µM (active)
3,CCCC[C@@H]1CN=C(N)N1CCc1cc(C(F)(F)F)cc(C(F)(F)F)c1,1.3 µM (active)
4,COc1ccccc1N1CC(C(=O)Nc2ccc(S(=O)(=O)N3CCOCC3)cc2)CC1=O (centres undefined),inactive
5,COc1ccc(CCNS(=O)(=O)c2ccc(C(=O)NCc3ccco3)cc2)cc1OC,inactive
6,Cc1ccc(C)c(NC(=O)COC(=O)Cn2c(C)csc2=O)c1,inactive
7,CCCCn1c(N)c(N(CC)C(=O)c2ccccc2C(F)(F)F)c(=O)[nH]c1=O,inactive
8,COc1ccc(CN2CN(C(C)C)CSC2=S)cc1,3.26 µM (active)
9,O=[N+]([O-])c1ccc(NC(=S)N2CCN(c3ccccn3)CC2)cc1,11.6 µM (active)
10,Cc1cccc(NC(=O)/C(=C\c2ccco2)NC(=O)c2ccccc2)c1,inactive
11,OCC(CO)(CO)NCc1ccc(-c2ccccc2)cc1,inactive
12,COc1ccc(C(=O)Nc2ccnn2C2CCN(Cc3ccncc3)CC2)cc1,inactive
13,Cc1ccc(NC(=O)C(C)OC(=O)C2CC3CCCC(C2)C3=O)cc1S(=O)(=O)N1CCOCC1 (centres undefined),inactive
14,Cc1ccc(C2SCC(=O)N2c2ccccc2)cc1 (centres undefined),inactive
15,NS(=O)(=O)c1ccc(NC(=O)C(=O)Nc2ccc3nc4n(c(=O)c3c2)CCCCC4)cc1,inactive
16,CC(C)Cn1c(=O)c2ccccc2n2c(-c3cccc(Cl)c3)nnc12,25.9 µM (active)
17,CC(C)Cn1c(CCC(=O)O)ccc1-c1cccs1,inactive
18,CCN(CC(=O)NCCc1ccccc1)S(=O)(=O)c1ccccc1,inactive
19,CC(NC(=O)C1CCC(CNc2c(N3CCOCC3)c(=O)c2=O)CC1)c1ccccc1 (centres undefined),inactive
20,COc1ccc(-c2csc(Nc3cccc(C)n3)n2)cc1OC,25.9 µM (active)
21,Cc1oc2c(F)c(F)c(F)c(F)c2c1S(=O)(=O)Nc1cccc(C(F)(F)F)c1,20.6 µM (active)
22,COc1ccc(CCn2nnnc2C(c2ccccc2)N2CCN(C)CC2)cc1OC (centres undefined),inactive

row,Structure (SMILES),Potency
1,CC(C)CC(=O)N1CCN(Cc2ccccc2Br)CC1,inactive
2,Cc1cc(NS(=O)(=O)c2ccc3oc(=O)c4ncn(C)c4c3c2)ccc1Br,inactive
3,CC(C)OC(=O)c1cc(NC(=O)C2C3CCC(O3)C2C(=O)O)cc(C(=O)OC(C)C)c1 (centres undefined),inactive
4,Cc1cccc(-n2ncc3c(=O)[nH]c(SCC(=O)Nc4cc(C)on4)nc32)c1,inactive
5,Cc1nc2sc(C(c3ccco3)N3CCC4(CC3)OCCO4)c(O)n2n1 (centres undefined),inactive
6,C/C(=N\OC(=O)c1ccccc1)c1c(C)nc2cc(C)ccn12,inactive
7,CC1CCC2(CC1)NC(=O)N(CC(=O)NCc1ccco1)C2=O (centres undefined),inactive
8,Cn1c(=O)c(C(=O)O)nn(-c2ccccc2)c1=O,16.4 µM (active)
9,COc1ccc(C2(CNC(=O)Cc3ccc(OC)c(OC)c3)CCCC2)cc1,20.6 µM (active)
10,COc1ccc(/C=C(/NC(=O)c2ccco2)C(=O)Nc2ccc(C(C)=O)cc2)cc1,inactive
11,CC(C)(C)C(=O)COC(=O)c1cc(S(=O)(=O)N2CCCCC2)ccc1N1CCOCC1,inactive
12,CC(C)Cc1nn2c(=O)cc(O)nc2s1,inactive
13,Nc1ncnc2c1cnn2C1CC(O)C(CO)O1 (centres undefined),inactive
14,CN(C)c1ccc(/C=C/c2c3ccccc3nc3ccccc23)cc1,12.6 µM (active)
15,Nc1nc(SCc2ccccc2Cl)n[nH]1,inactive
16,O=C(COC(=O)c1cc(-c2cccs2)nn1-c1ccccc1)Nc1cc([N+](=O)[O-])ccc1Cl,inactive
17,CCn1nc(C(=O)NNS(=O)(=O)c2cc(/C=C/C(=O)O)cc(OC)c2OC)c2ccccc2c1=O,inactive
18,O=C1C(=O)N(CCN2CCOCC2)C(c2ccccn2)/C1=C(/O)c1ccc(Cl)cc1 (centres undefined),inactive
19,Cn1cc(C2OC(=O)c3ccccc32)c2ccccc21 (centres undefined),inactive
20,C=CCNc1nnc(C)c2ccccc12,inactive
21,O=C(CNS(=O)(=O)c1ccccc1)NCC(=O)OCc1ccccc1F,inactive
22,CC(C)[C@H]1CC[C@@H](C)C[C@H]1O,inactive

row,Structure (SMILES),Potency
1,CC(=O)NS(=O)(=O)c1ccc(N/C(N)=N/c2nc(C)cc(C)n2)cc1,inactive
2,CCN(CC)S(=O)(=O)c1ccc(N(C)Cc2cccc(OC)c2OC)nc1,18.4 µM (active)
3,COc1ccc(NC(=S)N2N=CCC2c2ccccc2)cc1 (centres undefined),inactive
4,COc1ccc(C/C(N)=N/OC(=O)c2ccco2)cc1OC,inactive
5,COc1cc(OC)c(NC(=O)c2ccc(Br)o2)cc1Cl,inactive
6,CC(C)C(=O)Nc1cccc(NC(=O)c2ccc([N+](=O)[O-])cc2Cl)c1,inactive
7,CC(C)NC(=O)C(=O)N/N=C/c1ccco1,inactive
8,COC(=O)Cc1nc2c(N)nc(N)nc2[nH]c1=O,inactive
9,CC(=O)N(CC(O)CO)c1c(I)c(C(=O)NCC(O)CO)c(I)c(C(=O)NCC(O)CO)c1I (centres undefined),inactive
10,CC(=O)c1c(C)oc2ccc(NS(=O)(=O)c3ccc(C(=O)O)cc3)cc12,inactive
11,CC(NC(=O)COC(=O)c1cc(=O)[nH]c2ccccc12)c1ccccc1 (centres undefined),inactive
12,Cc1cc([N+](=O)[O-])c(=O)[nH]c1C,inactive
13,COc1ccccc1-c1nn(Cc2ccccc2)cc1C(=O)N1CCN(c2ncccn2)CC1,16.4 µM (active)
14,Cc1cnc(NC(=O)c2ccc(Cl)nc2)s1,inactive
15,COc1cc(C(=O)OCCCN2CCOCC2)cc(OC)c1OC,inactive
16,COc1ccc(CCNC(=O)COC(=O)/C=C/c2cccs2)cc1OC,inactive
17,CCC1SC(CC)C(=O)N(CC(=O)NC2CCCCC2)C1=O (centres undefined),inactive
18,Cc1cccc(-n2c(C)cc(/C=N/NC(N)=S)c2C)c1,5.8 µM (active)
19,COc1ccc(/C=C2/SC(=O)N(CCCCCC(=O)Nc3ccccc3C(=O)O)C2=S)cc1,inactive
20,O=C(N1CCCC1)C12CC3CC(C1)CC(C(=O)N1CCCC1)(C3)C2,inactive
